In all, about 220,000 compounds went through this assay and about 150 (0.068%) were called active.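 The calls were made as follows: active = activation, meaning protection from cell death, of at least 50% relative to plate controls; inactive = activation below 50%.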 Many of the other results were omitted from the sample, so actives are more common in it than they were.
Assay: rescue of FADD-deficient Jurkat cells from TNF-alpha death – single concentration, primary screen (AID 463075);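 also: necroptosis triggered by 40 ng/mL TNF-alpha added together with compound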
Details: Jurkat FADD-/- TNF necroptosis rescue, ATP luminescence, 24 h; at 10 µM; stronger effect = higher value; 0 = TNF only, 100 = no-TNF cells

Row | SMILES | activation (protection from cell death)
1 | CCNc1nc(NCC)nc(N/N=C/c2ccc(O)c(OC)c2)n1 | 22.3% (inactive)
2 | O=C(N/N=C1\CCSC1)c1cc(Cl)ccc1O | -0.00524% (inactive)
3 | CCC1CO/C(=C(\C(=C(Cl)Cl)N2CCOCC2)[N+](=O)[O-])N1 (stereo unspecified) | 0.241% (inactive)
4 | O=S(=O)([N-]c1nc2ccccc2nc1-[n+]1ccc(Cc2ccccc2)cc1)c1ccc(Br)s1 | -3.84% (inactive)
5 | O=C(COC(=O)Cc1ccc(Br)cc1)Nc1c(F)c(F)c(F)c(F)c1F | -0.784% (inactive)
6 | O=C1CC(NNc2ccccc2)C(=O)N1c1cccc(Cl)c1 (stereo unspecified) | -2.98% (inactive)
7 | O=C(Nc1ccn(Cc2ccccc2F)n1)c1ccc(COc2ccc(Cl)cc2Cl)o1 | -6.7% (inactive)
8 | CCn1cc(C(=O)Nc2cc(C)ccc2C)c(=O)c2ccc(C)nc21 | 0.491% (inactive)
9 | Cc1nc(N2CCOCC2)sc1C(=O)NN | 0.605% (inactive)
10 | O=C(Cc1c(F)cccc1Cl)Nc1ccc(-n2cnnn2)cc1 | 0.184% (inactive)
11 | C=C1C2C[C@H](O)C(C)(C)[C@@]2(O)[C@H](O)C[C@]23C[C@@](C)(O)[C@H](CC[C@H]12)[C@H]3O (stereo partly specified) | 1.07% (inactive)
12 | COc1ccc(C(=O)NC2CCN(C(=S)Nc3ccccc3)CC2)cc1 | 0.717% (inactive)
13 | Cc1ccc(N2C(=O)SC(N(CC(=O)O)c3ccc(C)cc3)C2=O)cc1 (stereo unspecified) | 0.355% (inactive)
14 | Cc1ccc(S(=O)(=O)/N=C(/NC(=S)Nc2c(C)n(C)n(-c3ccccc3)c2=O)c2ccccc2)cc1 | 0.616% (inactive)
15 | CC(C)CCN1C(=O)c2ccc(C(=O)Nc3cccc(S(N)(=O)=O)c3)cc2C1=O | -1.31% (inactive)
16 | Cc1ccccc1-n1nc(C)c2c1N=C1C(Cl)=CC(Cl)=CN1C2c1ccc(C(=O)O)cc1 (stereo unspecified) | 1.37% (inactive)
17 | CCOC(=O)C1=C(c2ccccc2)NC(=S)NC1c1ccc(Cl)cc1 (stereo unspecified) | -2.28% (inactive)
18 | CCN(C(=O)COc1cccnc1[N+](=O)[O-])C1CCS(=O)(=O)C1 (stereo unspecified) | 0.598% (inactive)
19 | Cc1cc(C(=O)OCC(=O)Nc2ccc(F)c(F)c2)c(C)o1 | 3.31% (inactive)
20 | Cc1nn(CC(=O)Nc2ccc3c(c2)OCO3)c(C)c1[N+](=O)[O-] | 0.0311% (inactive)
21 | C=C(C)COc1ccc(-c2nc(N)ncc2-c2ccccc2OC)c(O)c1 | 1.21% (inactive)
22 | O=C(CSc1nnc(-c2ccncc2)o1)NCc1ccc(Cl)cc1 | 3.12% (inactive)
23 | Cc1ccc(S(=O)(=O)N2CCN(CC(=O)N/N=C/c3cc([N+](=O)[O-])ccc3Cl)CC2)cc1 | 4.63% (inactive)
24 | CCNc1ccc(C(=O)OCC(=O)N2c3ccccc3NC(=O)C2(C)C)cc1[N+](=O)[O-] | 1.58% (inactive)
25 | N#CC1(NC(=O)COc2ccc3oc4ccccc4c3c2)CCCCC1 | 1.8% (inactive)
26 | Cc1cccc(N2CCN(C(=O)/C=C/c3ccco3)CC2)c1C | -4.02% (inactive)

From PubChem BioAssay AID463075 (University of Pittsburgh Molecular Library Screening Center, 2010)
